Assay outcomes as filed in PubChem.
The list is not random: actives were taken first. Their share in the collection is about 6.8%.
Abs 340nm = absorbance at 340 nm; compound absorbance at 340 nm, fold over control; fold change at 10 µM; 65,000 tested, under 10 active; AID 708;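 active = at 10 µM dose, initial 340 nm absorbance at least 2 fold that of control wells; inactive = change under 2 fold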;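 note: initial absorbance extrapolated from kinetic A340 decline of NADH oxidation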
Fluor 339 460 = intrinsic fluorescence of library compounds, ex339/em460 – biochemical, MLSMR library, data from DPM-DC assay, artefact control, profiling panel. 65,000 tested, 5.5% active. fluorescence fold increase at 10 µM. compound autofluorescence, ex339/em460 nm, NADH buffer; stronger effect = higher value; 1 = no-compound wells, NADH background;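 active = at 10 µM, mean starting fluorescence two-fold or more over control wells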;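 note: signal is the first read of a kinetic run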
Spn PMK inh = S. pneumoniae PMK inhibition; purified PMK, PK/LDH-coupled NADH absorbance 340 nm; inhibition, % at 10 µM; 65,000 tested, 0.49% active; AID 539;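 active = top-ranked compounds by inhibition in the single 10 µM screen, taking a fixed number of the strongest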
NADH coupling = inhibitors of enzymes used to reach an NAD/NADH endpoint. coupled PK/LDH NADH assays, four targets. IC50, µM (highest dose often 10 µM). 65,000 tested, 0.02% active;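 active = single-dose screening hits from any of four coupled enzyme assays that gave an IC50 when retested across doses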;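 note: the DPM-DC format reads NADH fluorescence rather than 340 nm absorbance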
DPM-DC inhibit = inhibitors of Streptococcus pneumoniae diphosphomevalonate decarboxylase; purified DPM-DC, PK/LDH coupled NADH fluorescence; calls only at 10 µM; 65,000 tested, 0.49% active; AID 556;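 active = the 320 compounds with the highest percent inhibition in the single-dose primary screen, excluding strongly autofluorescent ones, cut at about 32% in these data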;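 note: kinetic rate of NADH fluorescence loss reporting ADP formed by the decarboxylase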
Spn MK inh = S. pneumoniae mevalonate kinase inhibition; purified MK, PK/LDH-coupled NADH absorbance 340 nm; inhibition, % at 10 µM; AID 555; 65,000 tested, 0.48% active;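 active = ranked among the strongest by inhibition in the single 10 µM screen, a fixed top-ranked set picked for dose follow-up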
A number is an active result.

`COc1cccc(-c2cc3nc(-c4ccccc4)cc(N4CCC5(CC4)OCCO5)n3n2)c1` gave Abs 340nm inactive, Fluor 339 460 2.1, Spn PMK inh inactive, NADH coupling inactive and Spn MK inh inactive.
For CCOC(=O)c1sc(=NC(=O)c2cc(OC)c(OC)c(OC)c2)n(C)c1C the results were Abs 340nm inactive, Fluor 339 460 4.3, Spn PMK inh inactive, NADH coupling inactive and Spn MK inh inactive.
For c1ccc(-n2nnnc2SCc2cn3ccccc3n2)cc1 the results were Abs 340nm inactive, Fluor 339 460 inactive, Spn PMK inh inactive, NADH coupling inactive, DPM-DC inhibit inactive and Spn MK inh inactive.
Screening O=C(CN1C(=O)C2C3C=CC(C3)C2C1=O)Nc1ccc2nccnc2c1 (centres undefined) returned Abs 340nm inactive, Fluor 339 460 2.1, Spn PMK inh inactive, NADH coupling inactive and Spn MK inh inactive.
O=C(Nc1nnc(-c2cccs2)o1)c1cccc(C(F)(F)F)c1 was read as Abs 340nm inactive, Fluor 339 460 inactive, Spn PMK inh inactive, NADH coupling inactive, DPM-DC inhibit inactive and Spn MK inh inactive.
Screening O=c1oc2ccccc2cc1-c1nc2ccccc2o1 returned Abs 340nm inactive, Fluor 339 460 2.1, Spn PMK inh inactive, NADH coupling inactive and Spn MK inh inactive.
Screening CCCCn1c(SCc2c(C)noc2C)nc2cc(S(N)(=O)=O)ccc21 returned Abs 340nm inactive, Fluor 339 460 inactive, Spn PMK inh inactive, NADH coupling inactive, DPM-DC inhibit inactive and Spn MK inh inactive.
`COc1ccccc1NC(=O)C1=C(C)NC2=C(C(=O)CCC2)C1c1ccc2c(c1)OCO2` (centres undefined) gave Abs 340nm inactive, Fluor 339 460 2.5, Spn PMK inh inactive, NADH coupling inactive, DPM-DC inhibit active and Spn MK inh inactive.
`COc1ccc(-c2cc(C(F)(F)F)nc(NC3CCCC3)n2)cc1OC` gave Abs 340nm inactive, Fluor 339 460 inactive, Spn PMK inh inactive, NADH coupling inactive, DPM-DC inhibit inactive and Spn MK inh inactive.
Screening Cc1ccc2oc(=O)c3cc(C(=O)N4CCN(C(=O)c5ccco5)CC4)sc3c2c1 returned Abs 340nm inactive, Fluor 339 460 inactive, Spn PMK inh inactive, NADH coupling inactive, DPM-DC inhibit inactive and Spn MK inh inactive.
COc1ccc(-c2c(N)nnc3c2[nH]c2ccccc23)cc1OC was read as Abs 340nm inactive, Fluor 339 460 4.6, Spn PMK inh inactive, NADH coupling inactive and Spn MK inh inactive.
For C=CCn1c(=O)c(C(=O)Nc2nnc(C)s2)c(O)c2ccccc21 the results were Abs 340nm inactive, Fluor 339 460 inactive, Spn PMK inh inactive, NADH coupling inactive, DPM-DC inhibit inactive and Spn MK inh inactive.
For CC1(C)Cc2c(C#N)c(N3CCOCC3)nc(Cc3ccccc3)c2CO1 the results were Abs 340nm inactive, Fluor 339 460 2.3, Spn PMK inh inactive, NADH coupling inactive and Spn MK inh inactive.
CCCCC(=O)Nc1cccc2c1C(=O)N(c1ccccc1)C2=O was read as Abs 340nm inactive, Fluor 339 460 inactive, Spn PMK inh inactive, NADH coupling inactive, DPM-DC inhibit inactive and Spn MK inh inactive.
For O=C(c1ccccc1NS(=O)(=O)c1ccc(Br)s1)N1CCOCC1 the results were Abs 340nm inactive, Fluor 339 460 inactive, Spn PMK inh inactive, NADH coupling inactive, DPM-DC inhibit inactive and Spn MK inh inactive.
For CCC(Sc1ccc2nnc(-c3ccc(F)cc3)n2n1)C(=O)O (centres undefined) the results were Abs 340nm inactive, Fluor 339 460 2, Spn PMK inh inactive, NADH coupling inactive, DPM-DC inhibit inactive and Spn MK inh inactive.
Cc1c(NC(=O)CCc2ccc(S(=O)(=O)N3CCOCC3)cc2)c(=O)n(-c2ccccc2)n1C was read as Abs 340nm inactive, Fluor 339 460 inactive, Spn PMK inh inactive, NADH coupling inactive, DPM-DC inhibit inactive and Spn MK inh inactive.
Cc1ccc(S(=O)(=O)c2cc3c(=O)n4ccccc4nc3n(CC3CCCO3)c2=N)cc1 (centres undefined) was read as Abs 340nm inactive, Fluor 339 460 inactive, Spn PMK inh inactive, NADH coupling inactive, DPM-DC inhibit inactive and Spn MK inh inactive.
Screening CCOC(=O)N1CCN(S(=O)(=O)c2ccc(F)cc2)CC1 returned Abs 340nm inactive, Fluor 339 460 inactive, Spn PMK inh inactive, NADH coupling inactive, DPM-DC inhibit inactive and Spn MK inh inactive.
`CC(C)Cc1nc(N2CCN(C(=O)Cc3ccccc3)CC2)c(C#N)c2c1COC(C)(C)C2` gave Abs 340nm inactive, Fluor 339 460 inactive, Spn PMK inh inactive, NADH coupling inactive, DPM-DC inhibit inactive and Spn MK inh inactive.
Cc1cccc2cc(C#N)c(NCCNS(=O)(=O)c3ccc4c(c3)OCCO4)nc12 was read as Abs 340nm inactive, Fluor 339 460 2.1, Spn PMK inh inactive, NADH coupling inactive, DPM-DC inhibit inactive and Spn MK inh inactive.
For Cc1oc(-c2cccc(Cl)c2)nc1CN1CCCC(C(=O)NC(C)c2ccc3c(c2)OCCO3)C1 (centres undefined) the results were Abs 340nm inactive, Fluor 339 460 inactive, Spn PMK inh inactive, NADH coupling inactive, DPM-DC inhibit inactive and Spn MK inh inactive.
c1csc(-c2ncc3ccccn23)c1 was read as Abs 340nm inactive, Fluor 339 460 3.4, Spn PMK inh inactive, NADH coupling inactive and Spn MK inh inactive.
Screening COCc1cc(C)nc2sc(C(=O)N3CCN(c4ccccc4)CC3)c(N)c12 returned Abs 340nm inactive, Fluor 339 460 inactive, Spn PMK inh inactive, NADH coupling inactive, DPM-DC inhibit inactive and Spn MK inh inactive.
Screening COc1cc(-c2cc(C(F)(F)F)n3ncc(C(=O)O)c3n2)cc(OC)c1OC returned Abs 340nm inactive, Fluor 339 460 inactive, Spn PMK inh inactive, NADH coupling inactive, DPM-DC inhibit inactive and Spn MK inh inactive.
For CC1CC(C)CN(c2oc(-c3ccccc3Cl)nc2C#N)C1 (centres undefined) the results were Abs 340nm inactive, Fluor 339 460 3.2, Spn PMK inh inactive, NADH coupling inactive and Spn MK inh inactive.
Screening COCCOC(=O)C1=C(C)NC2=C(C(=O)CC(C)(C)C2)C1c1cc2c(cc1Br)OCO2 (centres undefined) returned Abs 340nm inactive, Fluor 339 460 inactive, Spn PMK inh inactive, NADH coupling inactive, DPM-DC inhibit inactive and Spn MK inh inactive.
COc1ccc(OC)c(C2=NO[C@@H]3C(=O)N(c4cc(Cl)ccc4OC)C(=O)[C@H]23)c1 was read as Abs 340nm inactive, Fluor 339 460 2, Spn PMK inh inactive, NADH coupling inactive, DPM-DC inhibit inactive and Spn MK inh inactive.
For O=c1[nH]c(Nc2ccccc2)cc2ccccc12 the results were Abs 340nm inactive, Fluor 339 460 3.4, Spn PMK inh inactive, NADH coupling inactive and Spn MK inh inactive.
Screening Cc1ccc(C)c(S(=O)(=O)Nc2ccccc2C(=O)Nc2cc(C)on2)c1 returned Abs 340nm inactive, Fluor 339 460 2.2, Spn PMK inh inactive, NADH coupling inactive and Spn MK inh inactive.
Screening O=C(CN(C(=O)CNS(=O)(=O)c1ccccc1)C1CCCC1)NCc1ccco1 returned Abs 340nm inactive, Fluor 339 460 inactive, Spn PMK inh 25, NADH coupling inactive, DPM-DC inhibit inactive and Spn MK inh inactive.
